Laboratory results reported in PubChem BioAssay.
A number with no mark means an inactive call. A call without a number means that no potency is given here. For some assays here: Potency and affinity values are given separately. Activity calls are given as the source filed them. Unless noted, no rule for the calls is given here.

Legend:
[1] = antimalarial activity against Dd2 strain (AID 2302;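 active = growth inhibition above 50% at the single 2 µM test dose, taken to imply half-maximal potency below 2 µM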); settings: P. falciparum Dd2 in RBCs, LDH growth readout, 72 h; at 2 µM; stronger effect = higher value
[2] = human hepatoma cell viability loss – ATP luminescence, cytotoxicity control for P. falciparum antimalarial project, primary screen (AID 2303;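 active = inhibition above 50%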); settings: HepG2 viability, 24-48 h, at 10 µM, stronger effect = higher value
[3] = target: L-lactate dehydrogenase (Plasmodium falciparum (isolate CDC / Honduras)) (UniProt Q27743); experiment: PfLDH activity inhibition – cell lysate, 3D7 strain, counter-screen for P. falciparum growth inhibition project (AID 2304); settings: P. falciparum 3D7 crude extract, LDH APAD/NBT absorbance; at 2 µM; stronger effect = higher value
Sequence of L-lactate dehydrogenase (Plasmodium falciparum (isolate CDC / Honduras)) (Q27743 whole entry, looked up): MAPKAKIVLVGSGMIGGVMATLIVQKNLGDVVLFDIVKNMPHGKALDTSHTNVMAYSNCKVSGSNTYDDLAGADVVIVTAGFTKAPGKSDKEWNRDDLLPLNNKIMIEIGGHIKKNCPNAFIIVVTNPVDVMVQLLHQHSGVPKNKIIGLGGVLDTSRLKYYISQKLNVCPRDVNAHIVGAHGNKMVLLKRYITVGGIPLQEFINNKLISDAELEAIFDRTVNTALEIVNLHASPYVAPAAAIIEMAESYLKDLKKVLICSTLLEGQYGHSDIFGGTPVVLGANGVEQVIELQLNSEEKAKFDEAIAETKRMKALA

[4] = inhibition of 3D7 malaria parasite growth – strain 3D7 (AID 2306); settings: P. falciparum 3D7 erythrocytic growth, LDH absorbance, 72 h; at 2 µM; stronger effect = higher value
[5] = target: Calcium-dependent protein kinase 1 (Plasmodium falciparum (isolate 3D7)) (UniProt P62344); experiment: PfCDPK1 kinase inhibitors, biochemical, TCAMS library (AID 1159585; cut-off not given, nearly all actives have IC50 up to about 0.98 µM;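 also: inhibitors leave more ATP so luminescence rises with inhibition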); settings: recombinant PfCDPK1, Kinase-Glo ATP depletion luminescence
Sequence of Calcium-dependent protein kinase 1 (Plasmodium falciparum (isolate 3D7)) (P62344 whole entry, looked up): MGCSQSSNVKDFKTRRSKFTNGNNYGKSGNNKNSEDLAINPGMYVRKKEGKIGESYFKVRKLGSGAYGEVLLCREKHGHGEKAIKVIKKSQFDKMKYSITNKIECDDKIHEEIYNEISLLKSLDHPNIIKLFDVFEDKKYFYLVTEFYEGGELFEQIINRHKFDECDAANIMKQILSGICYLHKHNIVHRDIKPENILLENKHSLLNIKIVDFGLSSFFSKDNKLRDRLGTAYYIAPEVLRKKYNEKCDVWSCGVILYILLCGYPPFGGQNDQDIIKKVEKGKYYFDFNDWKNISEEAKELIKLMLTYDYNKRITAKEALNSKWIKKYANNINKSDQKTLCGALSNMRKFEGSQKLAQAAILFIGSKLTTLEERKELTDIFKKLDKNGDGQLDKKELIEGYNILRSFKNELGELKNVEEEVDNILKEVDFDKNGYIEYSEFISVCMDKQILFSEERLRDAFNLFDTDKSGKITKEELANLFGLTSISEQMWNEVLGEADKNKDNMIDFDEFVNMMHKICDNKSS

[6] = target: Plasmodium falciparum protein kinase 6 (PK6, PF3D7_1337100) (UniProt Q8IDW1); experiment: PfPK6 kinase inhibitors, biochemical, TCAMS library (AID 1159586); settings: recombinant PfPK6, Kinase-Glo ATP depletion luminescence
Sequence of Plasmodium falciparum protein kinase 6 (PK6, PF3D7_1337100) (Q8IDW1 1-305): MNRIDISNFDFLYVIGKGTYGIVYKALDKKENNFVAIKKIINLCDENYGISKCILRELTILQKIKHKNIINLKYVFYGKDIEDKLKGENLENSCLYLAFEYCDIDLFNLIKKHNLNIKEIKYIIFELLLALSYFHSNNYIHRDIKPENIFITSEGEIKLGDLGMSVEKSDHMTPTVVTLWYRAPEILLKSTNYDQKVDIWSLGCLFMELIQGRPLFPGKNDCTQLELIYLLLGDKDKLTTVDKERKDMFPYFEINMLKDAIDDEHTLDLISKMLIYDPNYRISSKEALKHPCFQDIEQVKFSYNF

[7] = target: Protein kinase 7 (PK7), Plasmodium falciparum 3D7 (PF3D7_0213400) (UniProt Q7YTF7); experiment: inhibition of Plasmodium PK7 catalytic activity – biochemical, TCAMS antimalarial set, Kinase-Glo luminescence (AID 1159587); settings: recombinant PfPK7, Kinase-Glo ATP depletion luminescence
Sequence of Protein kinase 7 (PK7), Plasmodium falciparum 3D7 (PF3D7_0213400) (Q7YTF7 1-343): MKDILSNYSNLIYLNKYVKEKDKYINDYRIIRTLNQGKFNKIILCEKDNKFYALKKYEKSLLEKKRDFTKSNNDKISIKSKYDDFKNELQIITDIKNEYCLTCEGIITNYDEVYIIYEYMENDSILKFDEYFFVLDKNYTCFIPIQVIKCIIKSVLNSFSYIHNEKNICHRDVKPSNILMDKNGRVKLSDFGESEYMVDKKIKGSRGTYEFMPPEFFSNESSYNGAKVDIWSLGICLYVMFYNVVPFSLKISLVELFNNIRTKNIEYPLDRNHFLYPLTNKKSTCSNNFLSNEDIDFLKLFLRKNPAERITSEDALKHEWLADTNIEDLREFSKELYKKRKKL

[8] = target: Calcium-dependent protein kinase 4 (Plasmodium falciparum (isolate 3D7)) (UniProt Q8IBS5); experiment: PfCDPK4 kinase inhibitors, biochemical, TCAMS library (AID 1159588; cut-off not given, nearly all actives have IC50 up to about 0.91 µM); settings: recombinant PfCDPK4, Kinase-Glo ATP depletion luminescence
Sequence of Calcium-dependent protein kinase 4 (Plasmodium falciparum (isolate 3D7)) (Q8IBS5 whole entry, looked up): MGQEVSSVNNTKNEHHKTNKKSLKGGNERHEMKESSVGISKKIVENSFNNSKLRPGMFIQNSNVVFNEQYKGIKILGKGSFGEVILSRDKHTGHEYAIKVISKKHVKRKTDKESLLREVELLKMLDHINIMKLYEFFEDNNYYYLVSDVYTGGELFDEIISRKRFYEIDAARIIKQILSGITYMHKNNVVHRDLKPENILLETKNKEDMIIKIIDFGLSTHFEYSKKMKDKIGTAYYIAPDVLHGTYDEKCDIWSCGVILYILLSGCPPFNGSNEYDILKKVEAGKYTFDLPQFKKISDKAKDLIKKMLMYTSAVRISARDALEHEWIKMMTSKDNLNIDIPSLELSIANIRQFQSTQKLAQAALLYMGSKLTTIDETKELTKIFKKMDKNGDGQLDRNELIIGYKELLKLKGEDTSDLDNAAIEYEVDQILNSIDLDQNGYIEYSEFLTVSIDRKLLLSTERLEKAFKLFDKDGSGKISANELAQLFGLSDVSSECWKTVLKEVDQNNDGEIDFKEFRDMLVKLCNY

SMILES | growth inhibition [1] | inhibition [2] | inhibition [3] [%] | growth inhibition [4] | outcome [5] | outcome [6] | outcome [7] | outcome [8]
Cc1ccc(Nc2ccnc(Nc3ccc(C)c(F)c3)n2)cc1O | 27% | 4% | -4 | 100% (active) | inactive | inactive | inactive | inactive
COC(=O)c1cccc(CNCc2ccc(-c3ccc(-c4nc5ccccc5[nH]4)s3)cc2)c1 | 79% (active) | 20% | 4 | 100% (active) | inactive | inactive | inactive | inactive
COc1ccc(C(=O)CCC(=O)N(CCC2CCCN2C)Cc2ccc(-c3ccc(CNCCc4ccc(S(C)(=O)=O)cc4)cn3)cc2)cc1F (stereo not given) | 45% | 13% | -2 | 93% (active) | inactive | inactive | inactive | inactive
COc1ccc(F)cc1-c1ccc(C(=O)N2CCCN(c3ccc(C#N)cn3)CC2)cc1 | 100% (active) | 9% | -2 | 99% (active) | inactive | inactive | inactive | inactive
Cc1cccc(N2CCN(C3CCC(NC(=O)c4cc5ccccc5[nH]4)CC3)CC2)c1C (stereo not given) | 21% | 49% | -4 | 101% (active) | inactive | inactive | inactive | inactive
O=C(Nc1cccc(CN2CCCN(Cc3cccc(Cl)c3)CC2)c1)c1ccc(Br)cc1 | 16% | 38% | 1 | 92% (active) | inactive | inactive | inactive | inactive
NC(=NCCc1ccccc1Cl)c1ccc2ccccc2c1 | 11% | 25% | -2 | 88% (active) | inactive | inactive | inactive | inactive
O=[N+]([O-])c1cccc(CNC2CCN(Cc3ccc(C(F)(F)F)cc3)CC2)c1 | 28% | 0% | 1 | 99% (active) | inactive | inactive | inactive | inactive
COc1cc2nc(N3CCC(CNC(=O)c4ccc(-c5ccc(C(=O)N(C)C)cc5O)cc4)CC3)nc(N)c2cc1OC | 90% (active) | 2% | 3 | 101% (active) | inactive | inactive | inactive | inactive
Cc1cc(N[C@@H](CC(C)C)C(=O)NCc2cccc(F)c2)nc(NCC2CCCCC2)n1 | 70% (active) | 3% | -3 | 99% (active) | inactive | inactive | inactive | inactive
O=C(Nc1cccc(-c2ccc(-c3nc4ccc(F)cc4[nH]3)cc2)c1)Nc1ccc(Cl)c(Cl)c1 | 49% | 79% (active) | 3 | 100% (active) | inactive | inactive | inactive | inactive
CC(C)NCc1cccc(-c2ccc(-c3nc4ccc(C(F)(F)F)cc4[nH]3)cc2)c1 | 96% (active) | 7% | -6 | 99% (active) | inactive | inactive | inactive | inactive
CC(C)C(NC(=O)Cc1cccc2ccccc12)C(=O)Nc1cccc(C#N)c1 (stereo not given) | 91% (active) | -3% | 0 | 92% (active) | inactive | inactive | inactive | inactive
O=S(=O)(c1ccc(OCc2ccc(Cl)cc2)cc1)c1cc2c(cc1O)CCN(C1CCC1)CC2 | 63% (active) | 11% | 3 | 99% (active) | inactive | inactive | inactive | inactive
CC(=O)Nc1ccc(OCCCN(Cc2ccccc2C(F)(F)F)c2ccc(C(F)(F)F)c(C#N)c2)c(Cl)c1 | 43% | 5% | 3 | 85% (active) | inactive | inactive | inactive | inactive
CN(C)CCOc1cccc(-c2cnc(N)c(-c3nc4ccc(S(C)(=O)=O)cc4[nH]3)c2)c1 | 82% (active) | 39% | 1 | 100% (active) | inactive | inactive | inactive | inactive
CC(=O)Nc1ccc(OCCN(Cc2ccccc2OC(F)(F)F)c2ccc(C(F)(F)F)c(C#N)c2)c(Cl)c1 | 96% (active) | 8% | 5 | 96% (active) | inactive | inactive | inactive | inactive
CCCc1cc(Cc2cnc(N)nc2N)ccc1OCCCCCC(=O)OCC | 1% | -11% | 0 | 97% (active) | inactive | inactive | inactive | inactive
CCOC(=O)c1ccc(N(CCCN(CCCN(c2ccc(C(=O)OCC)cc2)S(=O)(=O)c2ccc(C)cc2)CCc2ccc(O)cc2)S(=O)(=O)c2ccc(C)cc2)cc1 | 74% (active) | -11% | -1 | 96% (active) | inactive | inactive | inactive | inactive
NC(N)=NN=CC(=O)Nc1ccc(Br)cc1 | 1% | 5% | 0 | 100% (active) | inactive | inactive | inactive | inactive

SMILES | growth inhibition [1] | inhibition [2] | inhibition [3] [%] | growth inhibition [4] | outcome [5] | outcome [6] | outcome [7] | outcome [8]
NC(=NCCc1ccc(Cl)c(Cl)c1)c1ccc2ccccc2c1 | 29% | 60% (active) | -3 | 100% (active) | inactive | inactive | inactive | inactive
Cc1cc(OCC2CCN(c3ncc(C(=O)Nc4ccccc4)cc3Cl)CC2)ccc1F | 87% (active) | 27% | -2 | 91% (active) | inactive | inactive | inactive | inactive
CCOC(=O)c1ccc(-c2c(C(F)(F)F)noc2-c2cc(CC)c(OC)cc2O)o1 | 95% (active) | -7% | 1 | 100% (active) | inactive | inactive | inactive | inactive
FC(F)(F)c1ccc2nc(-c3ccc(-c4ccc(CNCc5cnn(-c6ccccc6)n5)cc4)cc3)[nH]c2c1 | 76% (active) | 35% | -1 | 100% (active) | inactive | inactive | inactive | inactive
COC(=O)c1cccc(CNCc2ccc(-c3ccc(-c4nc5ccc(F)cc5[nH]4)cc3)cc2)c1 | 95% (active) | 8% | 2 | 100% (active) | inactive | inactive | inactive | inactive
CCCn1c(SCC(=O)Nc2cc(C(F)(F)F)ccc2Cl)n[nH]c1=O | 94% (active) | -6% | -2 | 96% (active) | inactive | inactive | inactive | inactive
CC(C)(C)c1ccc(NC(=O)c2ccc(CN3CCCN(Cc4ccsc4)CC3)cc2)cc1 | -1% | 50% (active) | -7 | 96% (active) | inactive | inactive | inactive | inactive
CC(C)(C)c1ccc(CN2CCC(NC(=O)c3ccc(-c4cccc(F)c4)s3)CC2)cc1 | 24% | 35% | 0 | 92% (active) | inactive | inactive | inactive | inactive
CS(=O)(=O)N(c1ccccc1)c1cc(C(=O)N[C@@H](Cc2ccccc2)[C@H](O)CNC2CC2)cc(N2CCCC2=O)c1 | 98% (active) | 1% | 4 | 100% (active) | inactive | inactive | inactive | inactive
Cc1[nH]c2ccccc2c1C(=O)C(C)Sc1n[nH]c(-c2ccccc2Br)n1 (stereo not given) | 100% (active) | -7% | -3 | 101% (active) | inactive | inactive | inactive | inactive
CC(C)COc1ccc(Cl)cc1Cc1ccc(-c2nc3cc(F)c(F)cc3[nH]2)o1 | 96% (active) | 27% | 4 | 95% (active) | inactive | inactive | inactive | inactive
Cc1cccc2[nH]c(-c3ccc(-c4cccc(NC(=O)C(C)CN5CCN(C)CC5)c4)cc3)nc12 (stereo not given) | 51% (active) | 5% | 3 | 98% (active) | inactive | inactive | inactive | inactive
C[C@@H](C(N)=O)N1CCCCC1c1ccc(OCc2cccc(F)c2)cc1 (stereo not given in full) | 96% (active) | 79% (active) | 9 | 84% (active) | inactive | inactive | inactive | inactive
COc1cc(C(=O)N2COCC(CCCN3CCC(N4CCCC4)CC3)(c3ccc(Cl)c(Cl)c3)C2)cc(OC)c1OC (stereo not given) | 70% (active) | 5% | -1 | 95% (active) | inactive | inactive | inactive | inactive
CNC(=O)NC1CCN(Cc2c(-c3cccs3)nc3ccccc3c2C(=O)N[C@@H](C)C2CCCCC2)CC1 | 97% (active) | 5% | 1 | 99% (active) | inactive | inactive | inactive | inactive
O=C(/C=C/c1ccc(Cl)c(Cl)c1)NCCCCCN1CCC(NC(=O)Nc2cc(Cl)cc(Cl)c2)CC1 | 5% | 98% (active) | -8 | 94% (active) | inactive | inactive | inactive | inactive
COc1ccc(OC)c(C=NNc2nc3ccccc3[nH]2)c1 | 28% | -6% | 7 | 99% (active) | inactive | inactive | inactive | inactive
COC(=O)CCCCOc1cc(Cc2cnc(N)nc2N)cc(OC)c1OC | -1% | -10% | -3 | 97% (active) | inactive | inactive | inactive | inactive
COc1ccc2nccc(N3CCC(CCNCc4cc5c(cn4)OCCO5)CC3)c2c1 | 99% (active) | 26% | 6 | 100% (active) | inactive | inactive | inactive | inactive
CN1CCCC1CCNc1ncc2c(-c3ccc(NC(=O)Nc4cc(C(F)(F)F)ccc4F)c(F)c3)nn(C)c2n1 (stereo not given) | 90% (active) | 100% (active) | 1 | 99% (active) | inactive | inactive | inactive | inactive
